Screening results from PubChem BioAssay.
Shown are actives, neighbours in structure and some others; about 4.1% of the full set was active somewhere.
TRPM1 prom inh: inhibitors of MITF-driven TRPM1 promoter in melanoma cells. SK-MEL-5 TRPM1 promoter luciferase, 24 h. inhibition, % at 12.5 µM. 330,000 compounds, 0.83% hits;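 active means mean inhibition across replicates of 60% or more, whatever share of single replicates reaches that level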
TWEAK-Fn14 inh: blocks TWEAK-Fn14 interaction in a reporter cell assay; inhibition, % at 10 µM; TWEAK-stimulated Fn14 reporter cells, luciferase luminescence, 8 h; 360,000 compounds, 2% hits; AID 1159606; in the data active means inhibition above about 50%
TROY signal inh: TROY signaling inhibition. Q293 LMP1-TROYcd NF-kB luciferase reporter, 4 h. inhibition, % at 10 µM. 360,000 compounds, 0.98% hits;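 active means compounds whose plate-normalised and pattern-corrected inhibition of the luciferase reporter signal at the single screening dose is 50% or more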
Shn3 3UTR inh: Schnurri-3 reporter inhibition in Clone20 osteoblasts; Clone20 osteoblast Shn3 3'UTR firefly luciferase, 24 h; inhibition, % at 12.5 µM; 360,000 compounds, 0.52% hits; AID 588674;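 active means mean inhibition of at least 75% with every replicate also reaching 75%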;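 further: 0% = median of neutral control wells and 100% = pilot-screen positive control compound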
EBV LMP1 NFkB: reduces LMP1-driven NF-kappaB luciferase signal. LMP1-induced NF-kappaB luciferase reporter cells, luminescence. 350,000 compounds, 0.69% hits. AID 504558. inhibition, % at 12.5 µM; in the data active means inhibition above about 41%;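 further: 0% = neutral control wells and 100% = reference inhibitor control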
Peg3 prom inh: inhibitors of Peg3 promoter | 360,000 compounds, 1.7% hits | inhibition, % at 20 µM | HeLa PEG-Prom luciferase reporter, luminescence, overnight;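 active means inhibition of at least 50% at 20 µM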
* = called active by the depositor; . = not tested or not shown.

SMILES	TRPM1 prom inh	TWEAK-Fn14 inh	TROY signal inh	Shn3 3UTR inh	EBV LMP1 NFkB	Peg3 prom inh
COC(=O)c1c(NC(=O)COc2ccc(Cl)cc2)sc2c1CC(C)(C)NC2(C)C	81.6*	-165.7	19.4	74.4	-128.1	98.7*
O=C(CCCN1C(=O)/C(=C/c2ccccc2Cl)SC1=S)NNC(=O)c1cccnc1	16.6	86.5*	76.7*	9.3	-21.4	22.8
CC(=O)/C(N=Nc1ccc2c(c1)OCCO2)=C(\C)O	10.7	77.4*	27.0	57.0	-1.2	-24.8
COc1ccccc1CNS(=O)(=O)c1cc(CN2C(=O)c3cccnc3C2=O)ccc1OC	1.1	-2.3	7.1	1.2	4.6	12.9
COC(=O)C1(CCSC)NC(c2ccc(O)c(OC)c2)C2C(=O)N(c3ccc(C)cc3)C(=O)C21 (centres undefined)	5.8	1.1	3.3	11.3	3.8	9.8
CC(C)N(C(=O)COC(=O)c1cccc(S(=O)(=O)N2CC3(C)CC2CC(C)(C)C3)c1)C(C)C (centres undefined)	19.2	-13.5	8.2	30.9	6.6	17.7
CCN(CC(=O)NCc1cccs1)C(=O)c1ccc(-c2ccc(F)cc2)o1	3.3	79.9*	11.6	-28.9	-3.7	-0.7
Cc1nc(Nc2ccc(Cl)cc2Cl)sc1C(=O)Nc1ccccc1	-8.4	0.3	30.3	-5.6	3.0	-44.2
COc1ccccc1OCCN1CSC(=S)N(C)C1	69.5*	-44.8	5.9	-27.7	13.6	99.8*
O=C(Nc1nc(-c2ccccn2)cs1)c1ccc(Br)s1	21.6	-106.7	-10.4	93.2*	86.7*	-67.7
COc1ccc(-c2sc(NC(=O)c3ccc(C)cc3)nc2-c2ccc([N+](=O)[O-])cc2)cc1	-6.1	8.4	-10.6	8.1	4.7	15.9
COc1ccc(-c2cn[nH]c2-c2ccc(OCc3ccc([N+](=O)[O-])cc3)cc2O)cc1OC	3.5	82.7*	49.5	.	4.6	35.6
COc1ccc([N+](=O)[O-])cc1NC(=S)NC(NC(=O)C(c1ccccc1)c1ccccc1)C(Cl)(Cl)Cl (centres undefined)	19.4	63.0*	24.0	44.8	36.8	50.4*
CC(=NNc1nc2ccccc2s1)c1ccncn1	37.8	0.8	-9.0	88.4*	68.1*	-17.5
Cc1cccc(-c2nnc(NC(=O)c3ccc(Cl)cc3)o2)c1	0.4	61.8*	-18.9	-10.7	19.6	9.6
Cc1ccc(-c2nc(CS(=O)CC(=O)NCc3ccc(Cl)cc3)c(C)o2)cc1 (centres undefined)	.	13.5	15.6	4.7	5.5	20.5
CC1(C)CC(=O)C=C(C#CC2(O)CCCCC2)C1	.	63.8*	8.3	46.5	-5.8	18.0
Cc1cc(C(=O)CSc2nnnn2C)c(C)n1-c1ccc2c(c1)OCCO2	-71.1	21.6	52.4*	-14.3	-34.2	-214.0
O=C(Nc1nc(-c2ccccn2)cs1)c1ccc(F)c(S(=O)(=O)N2CCOCC2)c1	66.9*	20.5	4.7	93.8*	25.8	36.2
O=C(NCc1cn2ccsc2n1)c1cccc(C(F)(F)F)c1	17.0	-2.7	12.7	8.6	5.0	4.4
C=CCNC(=O)/C(C#N)=C/c1c(C)nn(-c2ccc(Cl)cc2)c1Cl	2.7	50.7*	-0.4	2.5	-6.9	6.2
CCCc1ccc(-c2cc(C(=O)N/N=C/c3ccc([N+](=O)[O-])o3)c3ccccc3n2)cc1	50.6	32.5	-19.6	-10.3	58.5*	-121.3
Oc1c(Cl)cc(Cl)cc1CNc1nccs1	10.3	-4.0	6.1	-12.7	-2.1	9.3
Cc1ccccc1-n1ncc2c1CC(C)(C)CC2NC(=O)CCN1CCCCC1=O (centres undefined)	1.1	9.6	-7.1	7.7	3.5	-1.3
O=c1oc2ccccc2cc1-c1ccc(O)cc1	-37.1	-69.7	-97.6	-50.3	-15.7	-223.3
SMILES	TRPM1 prom inh	TWEAK-Fn14 inh	TROY signal inh	Shn3 3UTR inh	EBV LMP1 NFkB	Peg3 prom inh
COc1cc(/C=C2\SC(=N)N(c3ccc(F)cc3)C2=O)ccc1O	-10.9	51.7*	13.8	-1.4	-3.3	41.9
Cc1ccc2c(c1)C1CN(C)CCC1N2C(=O)c1cccc(S(=O)(=O)N(C)C)c1 (centres undefined)	4.1	2.2	66.9*	-2.3	8.7	-4.3
O=C(OCCNc1ccc(C(F)(F)F)cc1[N+](=O)[O-])c1cc2ccccc2oc1=O	-2.1	-32.2	8.3	9.6	3.8	-12.8
C#CC(=O)N(c1ccc(OC)c(OC)c1)C(C(=O)NC1CCCC1)c1cccs1 (centres undefined)	96.2*	60.7*	10.8	87.4*	9.9	103.1*
O=C1C(=Cc2cn(-c3ccccc3)nc2-c2ccc(OCc3ccc(Cl)cc3)cc2)SC(=S)N1CCS(=O)(=O)O	.	62.1*	17.7	12.7	.	14.6
O=C(NCCCN1CCOCC1)c1nn(-c2ccccc2)c(=O)c2ccccc12	1.9	8.4	4.7	-10.4	-11.4	9.5
N#Cc1ccc(/C=C/C(=O)c2cccnc2)cc1	20.1	-0.6	40.0	61.8	5.8	70.3*
COc1ccc(-n2c(C)c(C(C)=O)c3cc(O)ccc32)cc1	1.5	59.1*	49.1	6.3	57.2*	7.1
O=C1CSC(=S)N1Cc1ccccc1	.	-14.1	5.6	-15.0	41.5*	6.6
C#CCOCCOCCOCCNc1nc(N2CCOCC2)nc(N2CCN(C(=O)CCCCCCCCCCNC(=O)[C@@H]([C@H](C)CC)n3cc(CCCCCN)nn3)CC2)n1	18.9	-38.9	-1.9	1.5	-2.8	52.8*
Cc1ccc(S(=O)(=O)N2C[C@@H]3[C@H]4CC[C@H](C4)[C@@H]3[C@@H](C)[C@@H]2c2cn(Cc3ccccc3)c3ncccc23)cc1	2.5	27.9	8.2	19.5	-1.1	12.7
O=C(CN(Cc1ccccc1)S(=O)(=O)c1ccc(F)cc1)NCc1ccccn1	5.8	0.8	-6.9	-4.7	7.8	-7.9
CN(C)S(=O)(=O)c1cccc(NC(=O)c2cncc(Br)c2)c1	-13.3	4.5	7.3	-29.0	15.2	-5.6
CCOC(=O)c1ccc(N2C(=O)c3n[nH]c(C)c3C2c2cccnc2)cc1 (centres undefined)	8.4	-14.1	-10.0	8.2	4.7	34.3
CN1CCN(C2Cc3ccc(F)cc3Sc3cc(F)c(Cl)cc32)CC1 (centres undefined)	2.6	-29.3	-33.7	.	-9.7	107.0*
COc1ccc(CNS(=O)(=O)c2csc(C(N)=O)c2)cc1OC	-1.6	-1.4	-14.9	-25.7	-2.8	-5.0
Cc1sc2ncnc(N3CCC(C(=O)Nc4ccc(C#N)cc4)CC3)c2c1C	-7.5	-24.6	3.1	15.1	-0.7	-5.3
O=C1C=CC(=C(c2ccc(O)cc2)c2ccc(O)cc2)C=C1	83.5*	36.1	49.9	-22.8	-45.3	85.2*
CCCc1ccc(C(O)c2ncc(-c3ccc(OC)cc3)[nH]2)cc1 (centres undefined)	.	-8.3	-24.6	20.2	.	12.2
O=[N+]([O-])c1c(Nc2ccccn2)cc(Cl)c2nonc12	75.7*	19.6	-1.4	95.2*	54.3*	107.7*
